Data: ChEMBL document CHEMBL1201862, “PubChem BioAssay data set” (2004)
Out of some 400,000 compounds screened, about 2,100 (0.53%) were called active. Roughly 14% stayed inconclusive and do not appear here. This is one part of a sample in which actives are shown more often than they occur. The rule behind the calls is not given here.

Biological target: Ataxin-2 (Homo sapiens) (UniProt Q99700)
Assay: qHTS for Inhibitors of ATXN expression.
Assay type: functional

Ataxin-2 (Homo sapiens), sequence (Q99700 whole entry): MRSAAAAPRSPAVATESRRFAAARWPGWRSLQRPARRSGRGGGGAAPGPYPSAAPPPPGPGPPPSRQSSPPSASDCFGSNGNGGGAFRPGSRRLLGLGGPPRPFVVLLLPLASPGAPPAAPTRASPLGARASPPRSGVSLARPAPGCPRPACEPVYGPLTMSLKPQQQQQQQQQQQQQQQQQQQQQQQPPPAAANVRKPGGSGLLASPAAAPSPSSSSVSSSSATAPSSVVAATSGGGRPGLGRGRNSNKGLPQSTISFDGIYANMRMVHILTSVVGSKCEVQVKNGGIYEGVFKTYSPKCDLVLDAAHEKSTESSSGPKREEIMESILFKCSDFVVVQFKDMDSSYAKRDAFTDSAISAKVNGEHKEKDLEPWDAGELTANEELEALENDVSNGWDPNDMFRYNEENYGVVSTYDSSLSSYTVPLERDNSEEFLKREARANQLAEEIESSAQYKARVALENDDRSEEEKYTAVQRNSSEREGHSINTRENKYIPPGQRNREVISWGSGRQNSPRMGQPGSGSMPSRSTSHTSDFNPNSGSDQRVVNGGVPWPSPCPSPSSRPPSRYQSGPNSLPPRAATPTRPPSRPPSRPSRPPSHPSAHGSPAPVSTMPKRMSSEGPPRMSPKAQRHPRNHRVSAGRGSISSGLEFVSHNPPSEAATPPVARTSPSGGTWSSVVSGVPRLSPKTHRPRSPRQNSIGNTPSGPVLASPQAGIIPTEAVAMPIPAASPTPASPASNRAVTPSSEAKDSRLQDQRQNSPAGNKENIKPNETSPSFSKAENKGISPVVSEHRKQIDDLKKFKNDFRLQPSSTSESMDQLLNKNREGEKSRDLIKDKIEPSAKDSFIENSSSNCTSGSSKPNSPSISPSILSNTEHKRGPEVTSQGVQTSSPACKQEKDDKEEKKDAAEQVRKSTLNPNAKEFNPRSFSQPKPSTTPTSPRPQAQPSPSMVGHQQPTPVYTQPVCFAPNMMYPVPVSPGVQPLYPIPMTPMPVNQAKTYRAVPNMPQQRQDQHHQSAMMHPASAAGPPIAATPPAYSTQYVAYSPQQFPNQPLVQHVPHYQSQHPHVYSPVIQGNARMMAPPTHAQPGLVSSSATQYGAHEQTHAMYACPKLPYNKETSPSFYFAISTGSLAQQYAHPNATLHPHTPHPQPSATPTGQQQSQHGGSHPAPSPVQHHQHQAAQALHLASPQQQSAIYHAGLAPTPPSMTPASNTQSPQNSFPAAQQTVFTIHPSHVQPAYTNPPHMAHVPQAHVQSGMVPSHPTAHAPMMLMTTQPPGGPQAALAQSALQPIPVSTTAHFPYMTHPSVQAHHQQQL

Row | SMILES | Potency
1 | COc1ccc(CN2CCCC(C(=O)N3CCCCC3)C2)cc1 (stereo not given) | inactive
2 | Cc1ccc(-n2c3nc(=O)n(C)c(=O)c-3cc3ccccc32)cc1 | inactive
3 | Cc1ccc(C(=O)CSc2nnc(C3CC3)n2C2CC2)s1 | inactive
4 | Cc1ccc2nc(-c3ccco3)c(CC3CCCCC3)n2c1 | 22.4 µM (active)
5 | Sc1nc(-c2ccccc2)cn1/N=C/c1ccccc1Br | inactive
6 | CN(C)c1ccc(/C=C/C=N/Nc2nc(N3CCOCC3)nc(N3CCOCC3)n2)cc1 | inactive
7 | COc1cc2c(cc1OC)CN(C(=O)CSc1ccc(F)cc1)CC2 | inactive
8 | CNC(=O)Nc1cc(C(F)(F)F)cc(C(F)(F)F)c1 | inactive
9 | O=C(C=Cc1ccccn1)c1ccccc1O | 39.8 µM (active)
10 | N#C/C(=C\c1c(N2CCOCC2)nc2ccccn2c1=O)C(=O)NC1CCS(=O)(=O)C1 (stereo not given) | inactive
11 | CC(=O)Nc1ccc(CN2CCN(C3CCCCC3)C(CCO)C2)cc1 (stereo not given) | inactive
12 | CCOC(=O)c1c(C)n(O)c2ccc(Cl)cc2c1=O | inactive
13 | Cc1c(Cl)cccc1NS(=O)(=O)c1cccc2nsnc12 | inactive
14 | Cc1cccc(N2CCN(S(=O)(=O)c3cccs3)CC2)c1C | inactive
15 | COc1ccc(-c2coc3cc4oc(=O)c5ccccc5c4cc23)cc1F | 8.91 µM (active)
16 | CCN(CC)C(=O)[C@H]1CC(CC(=O)NCC23C[C@H]4C[C@@H](C2)C[C@@H](C3)C4)C(=O)N2CCc3c([nH]c4ccccc34)[C@]12C (stereo not given in full) | 39.8 µM (active)
17 | CCN(CC)CCNc1ccc(C)c2sc3ccc(O)cc3c(=O)c12 | 33.6 µM (active)
18 | CC(CCc1ccco1)NC(=O)Cn1ncc2c(=O)oc3ccccc3c21 (stereo not given) | inactive
19 | O=S(=O)(Nc1cc2nc3ccccc3nc2n1Cc1ccccc1)c1ccc(Cl)cc1 | inactive
20 | Cc1cc(C)c2nc3nc(C)c(C)cc3c(N)c2c1 | inactive
21 | CCCCc1cc(-c2nnc(S)o2)c2ccccc2n1 | inactive
22 | COc1cc(/C=N/Nc2ccccn2)cc(OC)c1O | inactive
23 | CNc1cncc(-c2ccc(S(C)(=O)=O)cc2)n1 | inactive
24 | CC(=O)/C(C#N)=C1\NC(=O)C(Cc2ccccc2C)S1 (stereo not given) | inactive
25 | O=C(N/N=C/c1c[nH]c2ccccc12)c1cc(-c2ccc(-c3ccccc3)cc2)[nH]n1 | 39.8 µM (active)
26 | CCC(C)(C)n1nnnc1C(c1ccc(F)cc1)N1CCC(C(N)=O)CC1 (stereo not given) | inactive
27 | COc1ccc(F)cc1S(=O)(=O)Nc1cccc(-c2ccc(N3CCCCCC3)nn2)c1 | 39.8 µM (active)
28 | COc1ccc(C2C3=C(CCCC3=O)N(CC(=O)O)C3=C2C(=O)CCC3)cc1Br | inactive
29 | CC1(C)C=Cc2c(c3c(c4c(=O)c(-c5ccc(O)cc5)coc24)OC(C)(C)CC3)O1 | 35.5 µM (active)
30 | O=c1oc2ccc3ccccc3c2cc1-c1nnc(-c2cccs2)o1 | inactive
